Active and inactive are the calls of the source. The rule behind the calls is not given here.

The nature of the first assay: blockers of DNA damage checkpoint Chk1 activation – imaging, HeLa, hydroxyurea, phospho-Chk1 antibody, percent positive cells, primary screen (AID 1186). The settings on record: hydroxyurea-induced phospho-Chk1 immunofluorescence imaging, higher = more signal.
Turning to `Cc1ccc(S(=O)(=O)c2cc3oc2CC[C@@H](CO)NC(=O)N(C)Cc2cn(nn2)C[C@H](Cc2ccccc2)NC3=O)cc1`, the z-score is -0.131 (inactive).
For `Cc1ccc(S[C@]2(C(=O)O)CC(=O)N(Cc3ccccc3)[C@@H]2c2ccc(CO)cc2)cc1`, the z-score is -0.947 (inactive).
Still for that read-out and setting: the figure for `C=CCC(OC(C)=O)[C@@H]1[C@@H](N(Cc2cc3ccccc3o2)C(=O)Cc2ccc(F)cc2)c2cc(OCCCO)ccc2N1C(=O)c1ccc(-c2ccccc2)cc1` (stereo partly drawn) is 0.0934 (inactive); for `COC(=O)[C@@]1(Cc2ccc(OC)cc2)[C@H]2c3cc(C(=O)N(C)C)n(Cc4ccc(C)c(F)c4F)c3C[C@H]2CN1C(=O)c1ccccc1` it is 0.758 (inactive); for `CN1C(=O)C2C=CC(C(O)c3ccc(N(C)C)cc3)N(Nc3ccc([N+](=O)[O-])cc3[N+](=O)[O-])C2C1=O` (stereo not drawn) it is 0.347 (inactive).
On the same count and under the same terms, under `CN1C2C=C(c3ccc(CO)cc3)C(C3C(=O)N(C(N)=O)C(=O)C32)C1c1cccs1` (stereo not drawn) stands -1.21 (inactive); under `C=C(COC)/C(=C/C[C@@H](OC(=O)c1ccncc1)c1ccc(OCCO)cc1)c1cc(C(=O)OC)ccc1OC`, -0.252 (inactive).
`CN(C)CCCC[C@@H]1NC(=O)[C@@H]2C[C@H](C(=O)O)[C@H](c3ccc(O)cc3)N2C1=O`: the z-score is 0.317 (inactive).
On to `O=[N+]([O-])c1ccc(C[n+]2ccc3ccc(O)cc3c2)o1`, for which the z-score was -0.0465 (inactive).
The same measure, in the same setting: under `COCCOC(=O)N1C(=O)[C@@]2(c3cc(C#CCNC(N)=O)ccc31)[C@H](c1ccc(OCCO)cc1)N1[C@H](c3ccccc3)[C@H](c3ccccc3)OC(=O)[C@H]1[C@@H]2C(=O)N1CCCCCCC1` stands 0.174 (inactive); under `CC(C)=C1C(=O)C(c2ccccc2)=C2CN3C(=O)N(CCc4ccccc4)C(=O)[C@]3(Cc3ccccc3)[C@H]21`, 0.844 (inactive); under `COCCCNC(=O)[C@@]1(Sc2ccc(C)cc2)CC(=O)N(Cc2cc(C(F)(F)F)cc(C(F)(F)F)c2)[C@@H]1c1ccc(CO)cc1I`, 0.007 (inactive).
Still for that read-out and setting: the figure for `COc1ccc([Si](C)(C)[C@H]2[C@H](CC(=O)N3Cc4ccccc4C[C@H]3CO)O[C@@]3(C(=O)N(Cc4cccc(N5CCOC5=O)c4)c4ccccc43)[C@@H]2C)cc1` is -0.958 (inactive); for `CO[C@H]1O[C@H](CO)[C@@H](OC(=O)CCc2ccccc2)[C@@H]2OC(=O)[C@H](Cc3cccc(Br)c3)C/C=C/C[C@@H](Cc3cccc(Br)c3)C(=O)O[C@@H]12` it is -0.962 (inactive).
Turning to `CCCC=C(CCC)[C@@H](NC(=O)c1ccccc1)c1ccccc1`, the z-score was -0.442 (inactive).
Still for that read-out and setting: under `Cc1ccc(S[C@]2(C(=O)NCCCN(C)C)CC(=O)N(C3CCCCC3)[C@@H]2c2ccc(CO)cc2I)cc1` stands -0.212 (inactive).
Take `COCCOC(=O)N1C(=O)[C@@]2(c3cc(C#CCCO)ccc31)[C@H](c1ccc(OCCO)cc1)N1[C@H](c3ccccc3)[C@H](c3ccccc3)OC(=O)[C@H]1[C@@H]2C(=O)NC[C@H](O)c1ccccc1`: the z-score was -0.234 (inactive).
Still for that read-out and setting: the figure for `COCCOC(=O)N1C(=O)[C@@]2(c3cc(C#CCC(C(=O)OC)C(=O)OC)ccc31)[C@H](c1ccccc1OCCO)N1[C@H](c3ccccc3)[C@H](c3ccccc3)OC(=O)[C@H]1[C@@H]2C(=O)N1CCCCCCC1` is -0.304 (inactive); for `O=C(CS)NCCCCCNC(=O)[C@H]1C[C@H]2C(=O)N3CCC[C@H]3C(=O)N2[C@H]1c1ccc(O)cc1` it is 0.23 (inactive).
`CCOC(=O)C[C@H]1[C@H](OC(=O)c2cc3ccccc3oc2=O)[C@@H](NC(=O)C2CCCCC2)c2cc(OCCCO)ccc2N1C(=O)c1ccc2ccccc2n1`: the z-score is 0.453 (inactive).
`O=C1C[C@@](C(=O)NC2CC2)(c2ccc([N+](=O)[O-])cc2)[C@@H](c2ccc(CO)cc2I)N1CC12CC3CC(CC(C3)C1)C2`: the z-score was -0.174 (inactive).
Still for that read-out and setting: under `CCC#CCN(Cc1ccccc1Br)[C@H](/C=C/c1ccccc1)[C@@H](O)Cc1ccccc1` stands -0.415 (inactive).
On to `CC(C)(C)OC(=O)CC[C@]1(C(=O)N2CCCCC2)N=C(c2ccc(OCCCO)cc2)O[C@H]1c1ccccc1`, for which the z-score is -0.478 (inactive).
Turning to `C=C(/C(=C/C[C@@H](OC(=O)c1ccncc1)c1ccc(CO)o1)c1cnc2ccccc2c1)C(C)C`, the z-score is -0.33 (inactive).

The nature of the next assay: blockers of DNA damage checkpoint Chk1 activation – imaging, HeLa, hydroxyurea, phospho-Chk1 nuclear intensity, primary screen (AID 1187). Note: test concentration not given here. As to conditions: hydroxyurea-induced phospho-Chk1 immunofluorescence imaging, higher = more signal.
On to `Cc1ccc(S(=O)(=O)c2cc3oc2CC[C@@H](CO)NC(=O)N(C)Cc2cn(nn2)C[C@H](Cc2ccccc2)NC3=O)cc1`, for which the z-score was -0.0334 (inactive).
Turning to `Cc1ccc(S[C@]2(C(=O)O)CC(=O)N(Cc3ccccc3)[C@@H]2c2ccc(CO)cc2)cc1`, the z-score was -1.23 (inactive).
As to `C=CCC(OC(C)=O)[C@@H]1[C@@H](N(Cc2cc3ccccc3o2)C(=O)Cc2ccc(F)cc2)c2cc(OCCCO)ccc2N1C(=O)c1ccc(-c2ccccc2)cc1` (stereo partly drawn), the z-score is 0.192 (inactive).
Still for that read-out and setting: the figure for `COC(=O)[C@@]1(Cc2ccc(OC)cc2)[C@H]2c3cc(C(=O)N(C)C)n(Cc4ccc(C)c(F)c4F)c3C[C@H]2CN1C(=O)c1ccccc1` is 0.0937 (inactive); for `CN1C(=O)C2C=CC(C(O)c3ccc(N(C)C)cc3)N(Nc3ccc([N+](=O)[O-])cc3[N+](=O)[O-])C2C1=O` (stereo not drawn) it is -0.169 (inactive).
For `CN1C2C=C(c3ccc(CO)cc3)C(C3C(=O)N(C(N)=O)C(=O)C32)C1c1cccs1` (stereo not drawn), the z-score is -1.11 (inactive).
Turning to `C=C(COC)/C(=C/C[C@@H](OC(=O)c1ccncc1)c1ccc(OCCO)cc1)c1cc(C(=O)OC)ccc1OC`, the z-score is 0.535 (inactive).
On the same count and under the same terms, under `CN(C)CCCC[C@@H]1NC(=O)[C@@H]2C[C@H](C(=O)O)[C@H](c3ccc(O)cc3)N2C1=O` stands 0.448 (inactive); under `O=[N+]([O-])c1ccc(C[n+]2ccc3ccc(O)cc3c2)o1`, -0.0404 (inactive); under `COCCOC(=O)N1C(=O)[C@@]2(c3cc(C#CCNC(N)=O)ccc31)[C@H](c1ccc(OCCO)cc1)N1[C@H](c3ccccc3)[C@H](c3ccccc3)OC(=O)[C@H]1[C@@H]2C(=O)N1CCCCCCC1`, 0.272 (inactive).
The same measure, in the same setting: the figure for `CC(C)=C1C(=O)C(c2ccccc2)=C2CN3C(=O)N(CCc4ccccc4)C(=O)[C@]3(Cc3ccccc3)[C@H]21` is 0.84 (inactive); for `COCCCNC(=O)[C@@]1(Sc2ccc(C)cc2)CC(=O)N(Cc2cc(C(F)(F)F)cc(C(F)(F)F)c2)[C@@H]1c1ccc(CO)cc1I` it is 0.283 (inactive).
On the same count and under the same terms, the figure for `COc1ccc([Si](C)(C)[C@H]2[C@H](CC(=O)N3Cc4ccccc4C[C@H]3CO)O[C@@]3(C(=O)N(Cc4cccc(N5CCOC5=O)c4)c4ccccc43)[C@@H]2C)cc1` is -0.191 (inactive); for `CO[C@H]1O[C@H](CO)[C@@H](OC(=O)CCc2ccccc2)[C@@H]2OC(=O)[C@H](Cc3cccc(Br)c3)C/C=C/C[C@@H](Cc3cccc(Br)c3)C(=O)O[C@@H]12` it is -1.1 (inactive); for `CCCC=C(CCC)[C@@H](NC(=O)c1ccccc1)c1ccccc1` it is -0.784 (inactive).
In the case of `Cc1ccc(S[C@]2(C(=O)NCCCN(C)C)CC(=O)N(C3CCCCC3)[C@@H]2c2ccc(CO)cc2I)cc1`, the z-score was -0.074 (inactive).
Still for that read-out and setting: under `COCCOC(=O)N1C(=O)[C@@]2(c3cc(C#CCCO)ccc31)[C@H](c1ccc(OCCO)cc1)N1[C@H](c3ccccc3)[C@H](c3ccccc3)OC(=O)[C@H]1[C@@H]2C(=O)NC[C@H](O)c1ccccc1` stands -0.341 (inactive).
Still for that read-out and setting: the figure for `COCCOC(=O)N1C(=O)[C@@]2(c3cc(C#CCC(C(=O)OC)C(=O)OC)ccc31)[C@H](c1ccccc1OCCO)N1[C@H](c3ccccc3)[C@H](c3ccccc3)OC(=O)[C@H]1[C@@H]2C(=O)N1CCCCCCC1` is -0.309 (inactive).
Same read-out and setting: the figure for `O=C(CS)NCCCCCNC(=O)[C@H]1C[C@H]2C(=O)N3CCC[C@H]3C(=O)N2[C@H]1c1ccc(O)cc1` is 0.426 (inactive).
As to `CCOC(=O)C[C@H]1[C@H](OC(=O)c2cc3ccccc3oc2=O)[C@@H](NC(=O)C2CCCCC2)c2cc(OCCCO)ccc2N1C(=O)c1ccc2ccccc2n1`, the z-score was 0.333 (inactive).
On the same count and under the same terms, under `O=C1C[C@@](C(=O)NC2CC2)(c2ccc([N+](=O)[O-])cc2)[C@@H](c2ccc(CO)cc2I)N1CC12CC3CC(CC(C3)C1)C2` stands -0.372 (inactive); under `CCC#CCN(Cc1ccccc1Br)[C@H](/C=C/c1ccccc1)[C@@H](O)Cc1ccccc1`, -0.241 (inactive).
On the same count and under the same terms, under `CC(C)(C)OC(=O)CC[C@]1(C(=O)N2CCCCC2)N=C(c2ccc(OCCCO)cc2)O[C@H]1c1ccccc1` stands -0.787 (inactive).
Same read-out and setting: under `C=C(/C(=C/C[C@@H](OC(=O)c1ccncc1)c1ccc(CO)o1)c1cnc2ccccc2c1)C(C)C` stands -0.232 (inactive).

(Values after PubChem BioAssay.)
